Inconclusive results are not listed. A call without a number means that no potency is given here. Active and inactive are the calls of the source. Calls follow the shape of the dose curve; as a rule, active = well fitted inhibition curve with a large enough effect; inconclusive = small, poorly fitted or top-dose-only effect; inactive = no such curve, though single readings can be large or run the other way.

The record followed here is PubChem BioAssay AID1508621 (National Center for Advancing Translational Sciences (NCATS), 2021).
Potency is read from the fitted curve at half-maximal effect.

A short description of this assay: Confirmatory qHTS for Identification of Small Molecule Inhibitors of Huntingtin Promoter Activity. Also: nearly all actives have a fitted effect of over 65% in size. The conditions noted are these: HEK293 HTT promoter firefly luciferase reporter, 24 h; series mostly up to 57.5 µM. In short, it runs like this:
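2,500 luciferase reporter HEK293 cells/well; 24 h culture; cpds up to 57.5 uM final, PTC124 50 uM ctrl; 24 h, 37C; Dual-Glo FLuc reagent, 10 min RT; lum. Norm.: vehicle 0%, zero RLU -100%.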
On the technique in general: In qHTS, concentration-response curves come from the screen itself.
On to `COc1ccc(C2C=C(c3ccc(Br)cc3)Nc3nnnn32)c(OC)c1` (stereo unspecified), for which the Potency result is “inactive”.
The same measure for `CCc1nc2ccc(C(=O)NCCc3ccc(OC)cc3OC)cc2nc1CC`: “inactive”.
`CC(=O)c1ccc(N2CCN(c3ncnc4c3cnn4-c3cc(Cl)ccc3C)CC2)cc1`: the Potency was 7.57 µM (active).
As for `COc1ccccc1N1CCN(S(=O)(=O)c2ccc(F)c(C(=O)Nc3ccc(Cl)cc3C(F)(F)F)c2)CC1`, the entry is “inactive”; as for `COc1ccc(S(=O)(=O)Nc2cc3c(cc2NCc2ccccc2)n(C)c(=O)n3C)cc1OC`, “inactive”; as for `CCCCN1CC(c2nc3ccccc3n2CCCCOc2ccc(C)c(C)c2)CC1=O` (stereo unspecified), 19 µM (active).
The same measure for `O=C(Cn1c(=O)oc2cc(S(=O)(=O)N3CCCCC3)ccc21)NCc1ccc(Cl)cc1`: “inactive”; for `CCN(CC)CCOc1ccc(C(=C(Cl)c2ccccc2)c2ccccc2)cc1`: “inactive”.
For `N#CCNC(=O)c1ccc(-c2ccnc(Nc3ccc(N4CCOCC4)cc3)n2)cc1`, the Potency entry was “inactive”.
On to `FC(F)(F)c1cccc(Nc2nc3nonc3nc2Nc2ccc(Cl)cc2)c1`, for which the Potency was 0.379 µM (active).
The same measure for `O=C(c1ccc2c(c1)N(Cc1ccccc1)C(=O)c1ccccc1S2(=O)=O)N1CCCCCC1`: “inactive”; for `Cc1ccc(-n2ncc3c(N(C)Cc4ccccc4)ncnc32)cc1`: “inactive”.
Regarding `COc1cccc(N2CCN(C(=O)c3ccc4nc(N5CCC(C)CC5)sc4c3)CC2)c1`, the Potency was 8.49 µM (active).
In the case of `CCS(=O)(=O)c1ncc(Cl)c(C(=O)N(Cc2ccccc2)c2ccc(OC)cc2)n1`, the Potency was 10.7 µM (active).
On to `CCOC(=O)c1ccc(N2C(=O)c3[nH]nc(-c4ccccc4)c3C2c2cccs2)cc1` (stereo unspecified), for which the Potency was 13.5 µM (active).
As for `CN(C)c1ccc(C(=C2C=CC(=[N+](C)C)C=C2)c2ccc(N(C)C)cc2)cc1`, the figure is 3.01 µM (active); as for `O=C(Nc1ccc(Cl)c(Cl)c1)N(Cc1c[nH]c2ccccc12)C1CCCCC1`, “inactive”.
With `CC(=O)c1cccc(NS(=O)(=O)c2cccc(S(=O)(=O)c3ccc(Br)cc3)c2)c1`, the Potency was 26.9 µM (active).
For `COc1ccc(Nc2nc(-c3ccc(C)cc3)nc3ccccc23)c(OC)c1`, the Potency entry is “inactive”.
For `CCN(CC)CCNC(=O)c1c(C)[nH]c(C=C2C(=O)Nc3ccc(F)cc32)c1C`, the Potency result is “inactive”.
Consider `Cc1ccc2nc(CSc3nnc(NC(=O)COc4ccccc4)s3)cc(=O)n2c1`, for which the Potency entry is “inactive”.
